The whole screen tested about 330,000 compounds, of which about 300 (0.091%) were called active. Another 4% or so got no clear call; they are omitted. Many of the other results were omitted from the sample, so actives are more common in it than they were. A number with no mark means an inactive call. Calls follow the shape of the dose curve; as a rule, active = well fitted inhibition curve with a large enough effect; inconclusive = small, poorly fitted or top-dose-only effect, or effect the other way, or another doubt; inactive = no such curve, though single readings can be large or run the other way.
Potency is read from the fitted curve at half-maximal effect.

This experiment concerns the target Lysosomal acid glucosylceramidase (Homo sapiens) (UniProt P04062). The experiment can be described thus: qHTS Assay for Inhibitors and Activators of N370S glucocerebrosidase as a Potential Chaperone Treatment of Gaucher Disease.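 As to activity change, negative = inhibition: 0% = full enzyme activity and -100% = no enzyme basal.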 To be noted: N370S GC spleen homogenate, 4MU-glucoside fluorescence; series mostly up to 59.4 µM; activity change, negative = inhibition: at the top concentration. From the text:
NIH Chemical Genomics Center [NCGC]
NIH Molecular Libraries Probe Production Centers Network [MLPCN]
Assay Submitter (PI): Wei Zheng
Glucocerebrosidase (GC) catalyzes the hydrolysis of beta-glucocerebroside to glucose and ceramide in lysosomes. Mutations in the glucocerebrosidase gene result in Gaucher disease, an autosomal recessive lysosomal storage disorder. Many of the mutations encountered in patients with Gaucher disease are missense alterations that may cause misfolding, decreased stability and/or mistrafficking of this lysosomal protein. […] These inhibitors include iminosugar analogs and three non-iminosugar inhibitors identified from a previous HTS of 62,000 compounds with the wild type recombinant enzyme. However, the enhancement of enzyme activity by the chaperone action of an enzyme inhibitor must be balanced against the direct inhibition of the enzyme. An enzyme activator could also function as a chaperone by binding to the enzyme and helping to correct its misfolding and mistrafficking. While activators for GC have not yet been identified, they may have better therapeutic potential than inhibitors. Therefore the discovery and development of chemical activators may provide a new strategy for the chaperone therapy.
We have optimized a new assay using N370S mutant GC derived from the spleen of a Gaucher patient. […] In addition, the MLPCN compound library has expanded, which increases the chance of finding new and better probes.
NCGC Assay Protocol Summary:
This is a fluorogenic enzyme assay with 4-methylumbelliferyl-beta-D-glucopyranoside as the substrate and N370S glucocerebrosidase from human spleen homogenate as the enzyme preparation. Upon the hydrolysis of this fluorogenic substrate, the resulting product, […] which can be detected by a standard fluorescence plate reader. Data were normalized to the controls for basal activity (without enzyme) and 100% activity (with enzyme). The AC50 values were determined from concentration-response data modeled with the standard Hill equation.
Assay buffer: 50 mM citric acid (titrated with potassium phosphate to pH 5.0), 100 mM potassium chloride, 10 mM sodium chloride, 1 mM magnesium chloride, 0.01% Tween-20.
1536-well assay protocol:
(1) Add 2 ul/well of spleen homogenate (27 ug final)
(2) Add 23 nL compounds in DMSO solution. The final titration was 0.5 nM to 58 uM.
(3) Add 2 ul of substrate (1 mM final)
(4) Incubate at 37C for 40 min.
(5) Add 2 ul stop solution (1M NaOH and 1M Glycine mixture, pH 10)
(6) Detect the assay plate in a ViewLux plate reader (PerkinElmer) with Ex=365 nm and Em=440nm.
Keywords: Glucocerebrosidase, beta-glucosidase, Gaucher Disease, pharmacological chaperone, chaperone therapy, high throughput screening, glucocerebrosidase inhibitor, MLSMR, MLSCN, NIH Roadmap, qHTS and NCGC
In general terms: In qHTS, concentration-response curves come from the screen itself.
In the case of `O=C(NCc1ccco1)O[C@@H]1C(=O)c2cc(Br)ccc2O[C@H]1c1ccc2c(c1)OCO2`, the “activity change, negative = inhibition” value was 0.0082%.
As to `CCn1c(=O)c(=O)n(CC)c2cc(N3CCCCC3)c(NC(=O)c3ccc(Cl)cc3)cc21`, the “activity change, negative = inhibition” value is 3.98%.
For the compound `CCC(C)C(N=C1NS(=O)(=O)c2ccccc21)C(=O)N1CCC(C)CC1` (centres undefined), the “activity change, negative = inhibition” value is 2.41%.
On the same count and under the same terms, the result for `O=C1CN(Cc2ccccc2)S(=O)(=O)c2ccccc21` reads -5.5%.
With `S=C(NCCCc1cnc[nH]1)NCCCN(Cc1ccc(Cl)c(Cl)c1)c1ccc(Br)cn1`, the Potency is 1 µM (active).
As for `COc1cc(OC)c2c(c1C(CCN1CCCCC1)c1ccc(N(C)C)cc1)OC(=O)CC2c1ccc(N(C)C)cc1` (centres undefined), the “activity change, negative = inhibition” value was -10.2%.
For the compound `CC(C)C(NC(=O)c1c(F)cccc1F)C(=O)NCc1ccncc1` (centres undefined), the “activity change, negative = inhibition” value is -1.03%.
On to `CCOC(=O)Cn1c(=O)sc2cccc(Cl)c21`, for which the “activity change, negative = inhibition” value is 9.84%.
With `CCCCC(CC)CN` (centres undefined), the activity change, negative = inhibition entry is “inactive”.
The same measure, in the same setting: the value for `COc1cccc(NC(=O)CN(C)C(=O)/C=C/c2cn(-c3ccccc3)nc2-c2cccs2)c1` was 6.87%; that for `COc1cccc([C@@H]2Oc3ccc(Br)cc3C(=O)[C@H]2OC(=O)NCc2ccc3c(c2)OCO3)c1` was 7.03%; that for `CCC(=O)c1ccc(OCC(=O)N(CC)CC2COc3ccccc3O2)cc1` (centres undefined) was -0.293%.
For the compound `CCc1c2c(nc3ccc(O)cc13)-c1cc3c(c(=O)n1C2)COC(=O)[C@]3(O)CC`, the “activity change, negative = inhibition” value is -6.54%.
On to `Cc1csc(SCC(=O)N(c2ccccc2)C(C)C)n1`, for which the “activity change, negative = inhibition” value is -6.31%.
`CC(=O)Nc1ccc(S(=O)(=O)N2CCN(S(=O)(=O)c3cccs3)CC2)cc1`: the “activity change, negative = inhibition” value was -3.11%.
As to `CCc1ccc(CN(C)C(C)C(=O)Nc2ccc(S(=O)(=O)N3CCCC3)cc2)cc1` (centres undefined), the “activity change, negative = inhibition” value was -12.1%.
For the compound `CC(C)[C@@H](CC(=O)N[C@@H]1CCNC[C@H]1C(=O)N[C@H](CC(=O)N[C@@H](CCC(=O)O)CC(=O)O)Cc1ccccc1)NC(=O)C[C@H](CO)NC(=O)[C@@H]1CNCC[C@H]1N`, the “activity change, negative = inhibition” value was 2.57%.
For `COc1ccc(-c2ccc(C3C4C=CCCC4(C)C(=O)N3Cc3ccccc3)c(F)c2)cc1OC` (centres undefined), the “activity change, negative = inhibition” value was 2.67%.
On to `CNC(=O)[C@]1(C(F)(F)F)C[C@H](CCc2ccccc2)CCCO1`, for which the “activity change, negative = inhibition” value is 1.95%.
With `O=C(C1CC(=O)N(C2CCCC2)C1)N1CCN(c2cccc(C(F)(F)F)c2)CC1` (centres undefined), the “activity change, negative = inhibition” value was -9.54%.
Take `C#CCOCCOCCOCCNc1nc(N2CCN(C(=O)Cn3cc(CCCCN)nn3)CC2)nc(N2CCN(C(=O)[C@H](CCCCN)n3cc(CCC(=O)O)nn3)CC2)n1`: the “activity change, negative = inhibition” value is -0.601%.
Consider `CC(C)C[C@@H](CC(=O)N[C@@H](CCC(=O)O)CC(=O)O)NC(=O)[C@@H]1CCCC[C@H]1NC(=O)C[C@@H](NC(=O)C[C@H](CO)NC(=O)[C@@H]1CCCC[C@H]1N)C(C)C`, for which the “activity change, negative = inhibition” value is -2.87%.
Consider `Cc1cc(N)n2nc(-c3ccc(C(C)(C)C)cc3)cc2n1`, for which the Potency was 10 µM (active).
As to `Oc1ccc(-c2c(-c3ccccc3)nn3c(C(F)(F)F)cc(C(F)(F)F)nc23)cc1`, the “activity change, negative = inhibition” value is -2.59%.
On the same count and under the same terms, the result for `COc1ccc(CNC(=O)COC(=O)c2c(C)nn(-c3ccccc3)c2C)cc1OC` reads -7.39%.
Regarding `O=c1c(O)c(-c2ccc(O)cc2)oc2ccccc12`, the “activity change, negative = inhibition” value is 21%.
On the same count and under the same terms, the result for `CCCCN(CC(=O)Nc1cccc(S(=O)(=O)N2CCCC2)c1)Cc1nc2ccccc2c(=O)[nH]1` reads 12.9%.
Still for that read-out and setting: the result for `COc1cc(C(=O)OCC(=O)NC23CC4CC(CC(C4)C2)C3)cc(OC)c1OC` reads -2.45%.
On the same count and under the same terms, the result for `CN1CCN(c2ncc3nc(-c4ccc(Cl)cc4)c(=O)n(-c4ccccc4)c3n2)CC1` reads -18.9%; that for `O=C1[C@H]2[C@H]3[C@H](O)[C@H](O)C/C(=N/OCc4ccccc4)[C@H]3CC[C@@H]2C(=O)N1Cc1ccccc1`, 4.77% [at 12.8 µM].
Turning to `Cc1ccc(-c2cccc([C@H]3[C@@H]4C=CC[C@@H](C)[C@@H]4C(=O)N3Cc3ccccc3)c2)cc1`, the “activity change, negative = inhibition” value was 7.79%.
As for `c1cncc(CNc2ccnc(-c3ccc4c(c3)OCO4)n2)c1`, the “activity change, negative = inhibition” value is -11.9%.
As for `NCCC(=O)c1ccccc1N`, the “activity change, negative = inhibition” value is 2.36%.
With `O=C(NCc1ccccn1)[C@]1(C(F)(F)F)C[C@H](CCc2ccccc2)CCCO1`, the “activity change, negative = inhibition” value was 7.16%.
Consider `C#CCOCCOCCOCCNc1nc(N2CCN(C(=O)CCCCCCCCCCNC(=O)Cn3cc(CCCCCN)nn3)CC2)nc(N2CCN(C(=O)CCCCCCCCCCNC(=O)[C@H](CO)n3cc(CCCSC)nn3)CC2)n1`, for which the “activity change, negative = inhibition” value was -28%.
For the compound `CC1(C)OC(C(O)(c2ccccc2)c2ccccc2)C(C(O)(c2ccccc2)c2ccccc2)O1` (centres undefined), the “activity change, negative = inhibition” value is -1.37% [at 12.8 µM].
Still for that read-out and setting: the value for `CC(O)[C@@H](N)C(=O)O` (some centres undefined) was 0.968%; that for `CC(C)(O/N=C(\C(=O)N[C@@H]1C(=O)N2C(C(=O)[O-])=C(C[n+]3ccccc3)CS[C@@H]12)c1csc(N)n1)C(=O)O` was 5.35% [at 21.6 µM]; that for `CC(C)C(NS(=O)(=O)c1ccc(-c2ccc(Br)cc2)cc1)C(=O)O` (centres undefined) was -1%.
With `COc1ccc(Cl)cc1NC(=O)CN(C)CC(=O)Nc1ccc2c(c1)OCO2`, the “activity change, negative = inhibition” value was -0.107%.
`CC(=O)c1ccc(OCCCC(=O)Nc2ccc(C)c(S(=O)(=O)N3CCOCC3)c2)cc1`: the “activity change, negative = inhibition” value is 0.719%.
Regarding `C[C@@H]1O[C@@H](O[C@@H]2[C@@H](O)[C@H](OCCc3ccc(O)c(O)c3)O[C@H](CO[C@@H]3O[C@H](CO)[C@@H](O)[C@H](O)[C@H]3O)[C@H]2OC(=O)/C=C/c2ccc(O)c(O)c2)[C@H](O)[C@H](O)[C@H]1O`, the “activity change, negative = inhibition” value was -12.8%.
For `Cc1cccc(N2CCN(S(=O)(=O)c3ccc4[nH]c(=O)c(=O)[nH]c4c3)CC2C)c1` (centres undefined), the Potency is 12.6 µM (active).
Take `COc1cc(C2C(C#N)=C(C)NC3=C2C(=O)CC(C)(C)C3)ccc1O` (centres undefined): the Potency is 10 µM (active).

The record behind these values is PubChem BioAssay AID2101 (National Center for Advancing Translational Sciences (NCATS), 2009).
